Screen size: about 1,300 compounds; about 30 (2%) were called active. Not shown: some 10% with an inconclusive outcome. Calls follow the shape of the dose curve; as a rule, active = well fitted inhibition curve with a large enough effect; inconclusive = small, poorly fitted or top-dose-only effect; inactive = flat fitted curve, though single readings scatter. Shown is part of a subset that was picked to be rich in actives. Entries that show only a call come without a potency.
Experiment: qHTS for antagonists of the Thyroid Stimulation Hormone Receptor: Hit Validation in HTRF Activity in a Luteinizing Hormone Receptor Cell Line
Conditions: LHR-expressing cell line, cAMP HTRF, antagonist mode; series mostly up to 58 µM
Source text: The thyroid-stimulating hormone receptor (TSHR) is a member of the 7 trans-membrane-spanning receptor (7TMR) family of cell surface receptors. TSHR-mediated hyperthyroidism is important in thyroid pathology. The development of small molecule antagonists of TSHR may lead to therapeutic approaches for TSHR-mediated hyperthyroidism caused by constitutively activating mutations or stimulating auto-antibodies associated with Graves' disease. Graves' disease is the leading cause of hyperthyroidism and is caused by autoantibodies that stimulate TSHR (TsAbs) causing thyroid growth and unregulated overproduction of thyroid hormones and existing treatments have liabilities (agranulocytosis). In addition, TSHRs are known to be expressed in multiple extrathyroidal tissues including bone, brain, kidney, testis, fat and cells of the immune system but the role of the TSHR in these tissues is not clear. Therefore, TSHR antagonists/inverse agonists could be used as probes of extrathyroidal TSHR function. Finally, TSHR inverse agonists, which are a subclass of antagonists that inhibit agonist-independent (or basal or constitutive) TSHR signaling, could be used to inhibit TSH-independent signaling in patients with recurrent or metastatic thyroid cancer who are receiving thyroid hormone to suppress TSH.
In collaboration between scientist from the NCGC and the NIDDK, a miniaturized HTRF high-throughput screen was developed. It's a cell based assay, where an anti cAMP antibody contains a fluorescent cryptate tag (excitation 337 nm; emission 620 nm) and the acceptor is cAMP-d2 (excitation 620 nm; emission 665 nm). When antibody and cAMP-d2 interact and are excited by a 337 nm light, a FRET occurs resulting in emission at 665 nm. The assay is competition between cAMP-d2 and cAMP (from the cell lysate). The homogeneous protocol allows for one step dispense after stimulation that is automation friendly. In order to confirm specificity of the compounds to the TSHR, a confirmatory assay was conducted on a similar family member, the Luteinizing Hormone (LH) receptor, transfected into a HEK 293 cell line, using an orthogonal detection technology to measure cAMP stimulation: antibody-based Homogeneous Time Resolved Fluorescence (HTRF).
NIH Chemical Genomics Center [NCGC]
NIH Molecular Libraries Probe Centers Network [MLPCN]
Assay Provider: Marvin Gershengorn, NIDDK
Homogeneous Time Resolved Fluorescence (HTRF) cAMP Assay. HEK 293 cells stably transfected with a vector containing the LH receptor and maintained under hygromycin selection were obtained from the laboratory of Dr. Marvin Gershengorn. Compounds were assayed using a HTRF cAMP detection kit (Cisbio) on the LH receptor transfected cell line. Briefly, 750 cells were plated in 2.5 ul/well of complete media (DMEM containing 10 % FCS, and 100 uM RO 20-1724) in 1536 well solid bottom white plates and 23 nl/well compound in DMSO solution or controls was added. Following 30 minute incubation at room temperature, 2.5 ul/well of labeled d2 cAMP and 2.5 ul/well of anti-cAMP antibody (both diluted 1:20 in lysis buffer) were added to each well using a flying reagent dispenser (Aurora Discovery, San Diego) . Plates were measured using the Envision plate reader (PerkinElmer, Boston, MA) with excitation at 330 nm and emissions of 615 nm and 660 nm.
Potency is read from the fitted curve at half-maximal effect.

Row | SMILES | Potency
1 | COc1cc(C(C)=O)ccc1OCC(=O)Nc1ccc(Cl)c(S(=O)(=O)N2CCOCC2)c1 | inactive
2 | CC(C)c1ccccc1OCCNC(=O)c1cccnc1 | inactive
3 | Cc1ccc(S(=O)(=O)Nc2ccccc2N2CCCCC2)cc1 | inactive
4 | Cc1cccc2c1NC(=O)C2(c1ccc(O)cc1)c1ccc(O)cc1 | inactive
5 | CSc1nsc(NC(=O)OCc2ccc(Cl)cc2)n1 | inactive
6 | COc1ccc(OC)c(CCNC(=O)Cn2nc(C)c3c(C)n(-c4ccc(C)cc4)nc3c2=O)c1 | inactive
7 | CCCCCCSc1nsc(NC(C)=O)n1 | inactive
8 | Cc1c(N=Nc2c(-c3ccc([N+](=O)[O-])cc3)[nH]n(C(N)=S)c2=O)cccc1[N+](=O)[O-] | inactive
9 | CCc1ccccc1NC(=O)CN1CCN(C(=O)CNC(=O)Cc2cccc3ccccc23)CC1 | inactive
10 | O=S(=O)(c1cc(C(F)(F)F)ccc1Cl)N1CCN(c2ncnc3ccccc23)CC1 | inactive
11 | Cc1cccc(/C=C/C(=O)c2cc(Br)ccc(=O)c2O)c1 | inactive
12 | O=C(Nc1nc(-c2ccc(F)cc2)cs1)C1CCN(C(=O)c2ccc(F)cc2)CC1 | inactive
13 | O=C(COC(=O)c1ccccc1NS(=O)(=O)c1cccs1)NCC12CC3CC(CC(C3)C1)C2 | inactive
14 | O=C(NCCC1=CCCCC1)C(=O)NCC1OCCCN1S(=O)(=O)c1ccccc1 (configuration not stated) | inactive
15 | COC(=O)Cn1c(=NC(=O)CSC(C)=O)sc2ccccc21 | inactive
16 | C=C(C)CNc1cc(S(=O)(=O)N2CCOCC2)ccc1Oc1ccccc1 | inactive
17 | CC(C)Cn1c(-c2csc3c2CCCC3)n[nH]c1=S | inactive
18 | CC1(C)CC2(CCCN3C(=O)CSC32)CCS1 (configuration not stated) | inactive
19 | COc1ccc(S(=O)(=O)Nc2ccccc2C(=O)Nc2nc(-c3ccc(F)cc3)cs2)cc1OC | inactive
20 | CCOC(=O)c1sc(NC(=O)c2cc(-c3ccccc3)nc3ccccc23)c(C#N)c1C | inactive
21 | CC(=O)Oc1c(I)cc(I)cc1C(=O)Nc1ccc(Cl)cc1 | inactive
22 | COc1ccc(-c2csc(NC(=O)c3ccccc3NS(=O)(=O)c3ccc(F)c(F)c3)n2)cc1 | inactive
23 | O=C(OCCc1cc2ccccc2c(=O)o1)c1ccccc1C(F)(F)F | inactive
24 | CC(C)c1ccc(/C=C/C(=O)NCCC2=CCCCC2)cc1 | inactive
25 | Cc1cccc(CSCCNC(=O)c2ccc(N(C)S(=O)(=O)c3ccccc3)cc2)c1 | inactive
26 | CCOc1ccc2nc(SC3CC(=O)N(c4ccccc4)C3=O)sc2c1 (configuration not stated) | inactive

Row | SMILES | Potency
27 | CC1=C/C(=N\OS(=O)(=O)c2ccccc2)C(C)=CC1=O | 30.1 µM (active)
28 | O=C(Nc1ccccc1Cl)/C(Cl)=C(\Cl)S(=O)c1ccccc1 (configuration not stated) | inactive
29 | COc1ccc(-c2nc(CS(=O)CC(=O)NCc3ccccc3)c(C)o2)cc1OC (configuration not stated) | inactive
30 | CCc1ccc(-c2cc(C)no2)cc1S(=O)(=O)N1CCN(c2ccccn2)CC1 | inactive
31 | COc1ccc(/C=N/NC(=O)c2ccoc2C)cc1COc1c(C)cccc1C | inactive
32 | CC(Sc1nnc(-c2cccs2)n1Cc1ccccc1)C(=O)NCc1ccc2c(c1)OCO2 (configuration not stated) | inactive
33 | COc1ccc(NS(=O)(=O)c2ccc3c(c2)Cc2ccccc2-3)cn1 | inactive
34 | Cc1ccc(-n2c(Cl)c(Cl)nc(Cl)c2=O)cc1 | 37.9 µM (active)
35 | COc1ccc(/C=N/n2c(SC)nnc(C(C)(C)C)c2=O)cc1 | inactive
36 | O=C1S/C(=C\c2ccc(O)c([N+](=O)[O-])c2)C(=O)N1c1ccccc1Cl | inactive
37 | CCC(=O)NC1=C(Cl)C(=O)C(NC(=O)CC)=C(Cl)C1=O | 30.1 µM (active)
38 | CCC1CCCCN1S(=O)(=O)c1ccc(NC(=O)c2nc(S(C)(=O)=O)ncc2Cl)cc1 (configuration not stated) | 30.1 µM (active)
39 | COc1ccccc1N1CCN(c2nc(C)nc3c2oc2ccccc23)CC1 | inactive
40 | CC1=NN(C(N)=S)C(=O)C1N=Nc1c(Br)cc(Br)cc1Br (configuration not stated) | inactive
41 | Cc1ccc(-c2cc(C(=O)Nc3ccncc3)c3ccccc3n2)cc1 | inactive
42 | COc1ccccc1CNC(=O)CSc1nc(N)c(C#N)c(-c2cccs2)c1C#N | inactive
43 | O=C(CSc1ccc(F)cc1)N1CCC(c2nc3ccccc3s2)CC1 | inactive
44 | CC(=O)NC1=C(Nc2ccc(N(C)C)cc2)C(=O)c2ccccc2C1=O | inactive
45 | CC1CCc2nc(NC(=O)CSc3nc4ccccc4o3)sc2C1 (configuration not stated) | inactive
46 | Clc1ccc(CSc2nnc(CNc3cccc(Cl)c3)o2)cc1 | inactive
47 | O=Cc1c[nH]c2ccc(C(=O)c3ccccc3)cc12 | inactive
48 | O=S(=O)(c1ccc(SCc2ccc(Cl)cc2)nc1)N1CCCC1 | inactive
49 | N=c1oc2ccccc2cc1C(=O)NC1CCCCCC1 | inactive
50 | O=C(Nc1nc2c(s1)CCCC2)c1ccc2ncsc2c1 | inactive
51 | Cc1ccc(-c2nc3ccc(C(=O)O)cc3nc2-c2ccc(C)cc2)cc1 | inactive
52 | O=C(CN1C(=O)NC2(CCCCCC2)C1=O)N1CCC(Cc2ccccc2)CC1 | inactive

Row | SMILES | Potency
53 | COc1cccc(CN(C)C(=O)c2ccc(OCC(=O)Nc3cccc(C(F)(F)F)c3)c(OC)c2)c1 | inactive
54 | CCOc1ccccc1N1CCN(C(=O)CCCN2C(=O)c3cccc4cccc(c34)C2=O)CC1 | inactive
55 | CC1CCN(S(=O)(=O)c2cccc(C(=O)N3CCN(c4ccc(F)cc4)CC3)c2)CC1 | inactive
56 | CCC(C)(C)C1CCC(NC(=O)N2CCN(c3ccccc3O)CC2)CC1 (configuration not stated) | inactive
57 | CCn1c(Cl)c(C=O)s/c1=N\S(=O)(=O)c1ccccc1 | 37.9 µM (active)
58 | Cc1cc(C(=O)CCl)c(C)n1CCc1ccccc1 | inactive
59 | CCCCNc1c(-c2cccc(-c3ccc(OC)cc3)c2)nc2ccc(C)cn12 | inactive
60 | Cn1c(=O)c(C(=O)NNC(=O)c2cccc(Cl)c2)c(O)c2ccccc21 | inactive
61 | Cc1cccc(N2CCN(S(=O)(=O)c3ccc4c(c3)NC(=O)CS4)CC2)c1C | inactive
62 | c1ccc2c(Cn3nnc4ccccc43)cccc2c1 | inactive
63 | O=[N+]([O-])c1c(Nc2cccc(O)c2)cc(Cl)c2nonc12 | 30.1 µM (active)
64 | COc1ccc(Cc2nc(C(=O)Nc3ccc(Cl)cc3)cs2)cc1 | inactive
65 | Cc1ccc(C)c(N2CCN(C(=O)CCS(=O)(=O)c3ccc4c(c3)CCN4C(=O)C3CC3)CC2)c1 | inactive
66 | O=C1NC(=S)S/C1=C\c1ccc2ccccc2c1 | inactive
67 | Cc1sc2ncnc(N3CCN(CCOc4ccc(Cl)cc4)CC3)c2c1C | inactive
68 | CCOC(=O)Cc1csc(NC(=O)COc2ccc(N(C)S(=O)(=O)c3cccs3)cc2)n1 | inactive
69 | CCOC(=O)CCS(=O)(=O)c1nc(-c2ccccc2)cc(C(F)(F)F)n1 | inactive
70 | COc1ccc(S(=O)(=O)N2CCOC23CCN(C(=O)c2ccc(Cl)cc2Cl)CC3)cc1 | inactive
71 | COc1cccc(NC(=O)Nc2nc(-c3ccc(OC)c(OC)c3)cs2)c1 | 13.5 µM (active)
72 | COc1ccccc1NS(=O)(=O)c1cccc(NC(=O)c2ccc3ccccc3n2)c1 | inactive
73 | CN(C)S(=O)(=O)c1cccc(-c2nnc(SCc3ccc4c(c3)OCCO4)o2)c1 | inactive
74 | O=C(Nc1ccc(SC(F)F)cc1)c1ccc2c(=O)n3c(nc2c1)CCC3 | inactive
75 | CC(Sc1nn(-c2ccc(F)cc2)c(=S)s1)C(=O)c1c(N)n(C)c(=O)n(C)c1=O (configuration not stated) | inactive
76 | O=C1C(SCCO)=C(SCCO)C(=O)c2ccccc21 | 26.9 µM (active)
77 | COC(=O)c1ccc(CN2C(=O)NC(Cc3c[nH]c4ccccc34)C2=O)cc1 (configuration not stated) | inactive
78 | O=c1c(Sc2ccccc2)c(C(F)(F)F)[nH]n1-c1ccccc1 | inactive

Row | SMILES | Potency
79 | Cc1cc(OCC(=O)Nc2cccc(S(=O)(=O)N3CCCC3)c2)ccc1Cl | inactive
80 | CCOC(=O)c1c(NC(NC(=O)C(C)C)C(Cl)(Cl)Cl)sc2c1CCC2 (configuration not stated) | inactive
81 | CCN(CC)S(=O)(=O)c1ccc(Oc2ccc(S(=O)(=O)N(CC)CC)cc2)cc1 | inactive
82 | O=C(Oc1c(Br)cc([N+](=O)[O-])cc1Br)c1cccnc1 | inactive
83 | O=C(OCn1ncc(Cl)c(Cl)c1=O)c1cccc(C(F)(F)F)c1 | inactive
84 | COc1ccc(CC(=O)Nc2cccc(-c3nnc(-c4cccc(C)c4)o3)c2)cc1OC | 21.3 µM (active)
85 | Cc1onc(-c2ccccc2Cl)c1C(=O)NC(=S)Nc1ccc(C(C)C)cc1 | inactive
86 | O=C(CSc1nc2cc(Cl)c(Cl)cc2[nH]1)c1ccc2c(c1)OCO2 | inactive
87 | O=C(COc1ccc(Cl)cc1)Nc1ncc([N+](=O)[O-])s1 | inactive
88 | COc1ccccc1-n1cnc2cc(NS(=O)(=O)c3ccc(Br)cc3)ccc21 | inactive
89 | COC(=O)c1ccc(-c2noc(CN(C)CCC3CCCCO3)n2)cc1 (configuration not stated) | inactive
90 | CC1CC1C(=O)N1CCN(S(=O)(=O)c2cc(C(F)(F)F)cc(C(F)(F)F)c2)CC1 (configuration not stated) | inactive
91 | CCCSc1nsc(NC(=O)Nc2ccc(F)cc2F)n1 | inactive
92 | CCN(CC)c1ccc2nc3ccccc3[n+](CC)c2c1 | 30.1 µM (active)
93 | Cn1c2c(c(=O)[nH]c1=O)C(c1ccc(O)cc1)C1=C(N2)c2ccccc2C1=O (configuration not stated) | inactive
94 | Cc1ccc(NS(=O)(=O)c2cc(C(=O)Nc3cccc([N+](=O)[O-])c3)ccc2C)cc1 | inactive
95 | O=S(=O)(Nc1ccc2cn[nH]c2c1)c1cc(Br)ccc1Br | inactive
96 | O=[N+]([O-])c1ccc(COc2cccc(CNc3ccc(F)cc3)c2)cc1 | inactive
97 | CCCCNC(=O)c1sc(=S)n2c1[nH]c(=O)c1ccccc12 | inactive
98 | CCS(=O)(=O)c1ncc(Cl)c(C(=O)Nc2ccc(S(=O)(=O)N(C)c3ccccc3)cc2)n1 | 42.6 µM (active)
99 | CC1Cc2ccccc2N1C(=O)COC(=O)/C=C/c1cccc(F)c1 (configuration not stated) | inactive
100 | Cc1ccccc1NC1c2ccccc2C(=O)N1Cc1ccco1 (configuration not stated) | inactive
101 | COc1ccc(NS(=O)(=O)c2cc(-c3cnc(C4CC4)o3)ccc2C)cc1 | inactive
102 | COc1ccc(CCNC2=C(Cl)C(=O)N(CCc3ccc(OC)c(OC)c3)C2=O)cc1OC | 37.9 µM (active)
